The structures appear in SMILES notation. Among all 39,000 compounds or so, about 500 (1.3%) were called active. This is one part of a sample in which actives are shown more often than they occur.

For the assay, the system named is S. aureus RN4220. In words: growth inhibition call (relative growth <= 0.2). The conditions noted are these: 50 µM.
As to `COc1ccc([C@@H](NC(=O)C2CCN(Cc3ccc(Oc4ccccc4)cc3)CC2)c2ccccn2)cc1`, the growth inhibition call is “inactive”. The entry for `Cc1onc(-c2c(Cl)cccc2Cl)c1C(=O)NC1C(=O)N2C1SC(C)(C)C2C(=O)[O-].[Na+]` (stereo not given) is “active”; for `O=C(c1cccnc1)N1C[C@H]2[C@@H](c3ccccc31)[C@H](CO)N2C(=O)CN1CCOCC1` it is “inactive”.

Take `COC1C=COC2(C)Oc3c(C)c(O)c4c(O)c(c5c(nc6cc(C)ccn65)c4c3C2=O)NC(=O)C(C)=CC=CC(C)C(O)C(C)C(O)C(C)C(OC(C)=O)C1C` (stereo not given): the growth inhibition call was “active”. The entry for `C[C@@H]1CN([C@@H](C)CO)C(=O)c2cc(NS(C)(=O)=O)ccc2O[C@@H](C)CCCCO[C@H]1CN(C)S(=O)(=O)c1cn(C)cn1` is “inactive”. The entry for `CN1CCN(c2cc3c(cc2F)c(=O)c(C(=O)O)cn3-c2ccc(F)cc2)CC1.Cl` is “active”; for `Cc1noc(C)c1S(=O)(=O)Nc1ccc2c(c1)CC(=O)N([C@H](C)CO)C[C@@H](C)[C@@H](CN(C)Cc1ccncc1)O2` it is “inactive”; for `C[C@H](CO)N1C[C@H](C)[C@H](CN(C)S(=O)(=O)c2ccc(Cl)cc2)Oc2c(NC(=O)Nc3cccc4ccccc34)cccc2C1=O` it is “inactive”. Next, `Cc1ccc(S(=O)(=O)Nc2ccc3c(c2)C(=O)N([C@@H](C)CO)C[C@@H](C)[C@H](CN(C)S(=O)(=O)c2ccc(C)cc2)OCCCC[C@H](C)O3)cc1`: “inactive”; `C[C@@H]1CN([C@@H](C)CO)C(=O)c2cc(NS(C)(=O)=O)ccc2O[C@@H]1CN(C)C(=O)Nc1ccc2c(c1)OCO2`: “inactive”.

Turning to `CCCC#Cc1cnc2c(c1)C(=O)N([C@@H](C)CO)C[C@H](C)[C@@H](CN(C)S(=O)(=O)c1cn(C)cn1)O2`, the growth inhibition call was “inactive”. Regarding `C[C@@H]1CN([C@H](C)CO)C(=O)c2cc(NC(=O)NC3CCCCC3)ccc2O[C@@H]1CN(C)Cc1ccc(Cl)c(Cl)c1`, the growth inhibition call is “inactive”. The entry for `O=S1(=O)OC(c2ccc(O)cc2)(c2ccc(O)cc2)c2ccccc21` is “inactive”; for `CCn1cc(C(=O)O)c(=O)c2cc(F)c(N3CCN(C(=S)Nc4cc(C(F)(F)F)ccc4Cl)CC3)cc21` it is “inactive”; for `C[C@@H]1CN([C@@H](C)CO)S(=O)(=O)c2ccc(C#CCN(C)C)cc2O[C@@H]1CN(C)S(C)(=O)=O` it is “inactive”.

Take `Cc1noc(C)c1NC(=O)Nc1ccc2c(c1)C(=O)N([C@@H](C)CO)C[C@@H](C)[C@@H](CN(C)C(=O)Nc1ccccc1)OCCCC[C@@H](C)O2`: the growth inhibition call was “inactive”. The entry for `O=C(C[C@@H]1CC[C@@H]2[C@H](COC[C@H](O)CN2C(=O)Nc2ccc(Cl)c(Cl)c2)O1)NCc1ccncc1` is “inactive”. Take `C[C@H]1CN([C@@H](C)CO)C(=O)c2cc(NC(=O)C3CCCCC3)ccc2O[C@H]1CN(C)Cc1ccc(Cl)c(Cl)c1`: the growth inhibition call is “inactive”. Next, `CNC[C@@H]1OCCCC[C@@H](C)Oc2ccc(NC(=O)Nc3ccc(C(F)(F)F)cc3)cc2C(=O)N([C@@H](C)CO)C[C@H]1C`: “inactive”; `C[C@@H]1CCCCO[C@@H](CN(C)C(=O)Nc2ccc(F)cc2)[C@H](C)CN([C@H](C)CO)C(=O)c2cc(NS(=O)(=O)c3ccc(F)cc3)ccc2O1`: “inactive”; `C[C@H](CO)N1C[C@H](C)[C@H](CN(C)S(=O)(=O)c2cn(C)cn2)Oc2ccc(NC(=O)Cc3cn(C)c4ccccc34)cc2C1=O`: “inactive”.

As to `Cc1cc(Cl)ccc1OCCN1CCN(C(=O)[C@H]2CC[C@@H](N)C2)CC1`, the growth inhibition call is “inactive”. `C[C@H]1CCCCO[C@H](CN(C)S(=O)(=O)c2ccc(F)cc2)[C@@H](C)CN([C@@H](C)CO)C(=O)c2cc(NC(=O)Nc3cccc4ccccc34)ccc2O1`: the growth inhibition call was “inactive”. Next, `CC(Cc1cccc(C(F)(F)F)c1)NCCOC(=O)c1ccccc1.Cl` (stereo not given): “inactive”. Next, `Cn1cnc(CCNC(=O)C[C@@H]2CC[C@H]3[C@@H](COC[C@@H](O)CN3C(=O)Nc3ccc(C(F)(F)F)cc3)O2)c1`: “active”. The entry for `C[C@H]1CN([C@@H](C)CO)C(=O)c2cc(C#Cc3ccc(F)cc3)cnc2O[C@@H]1CN(C)CC1CCOCC1` is “inactive”; for `NC[C@@H]1O[C@H](C23CC4CC(CC(C4)C2)C3)Cc2c1ccc(O)c2O` it is “active”; for `O=C(Nc1ccccc1)c1ccccc1O` it is “active”. Consider `CO[C@@H]1CN(C)C(=O)c2cc(NC(=O)C3CCCC3)ccc2OC[C@@H](C)N(C(=O)Nc2ccc(C(F)(F)F)cc2)C[C@H]1C`, for which the growth inhibition call is “inactive”. Next, `COc1ccc(S(=O)(=O)N(C)C[C@@H]2Oc3c(NC(=O)NC(C)C)cccc3C(=O)N([C@@H](C)CO)C[C@@H]2C)cc1`: “inactive”; `Clc1ccc(C(Cn2ccnc2)OCc2c(Cl)cccc2Cl)c(Cl)c1.O=[N+]([O-])O` (stereo not given): “inactive”; `C[C@@H]1CN([C@H](C)CO)C(=O)c2cc(NC(=O)Nc3ccc(C(F)(F)F)cc3)ccc2O[C@@H]1CN(C)Cc1ccc(C(F)(F)F)cc1`: “inactive”. Next, `COc1ccc(C(C)C(=O)c2ccc(O)cc2O)cc1` (stereo not given): “active”; `C[C@H](CO)N1C[C@H](C)[C@@H](CN(C)C(=O)Cc2ccncc2)Oc2ncc(C#Cc3ccccc3F)cc2C1=O`: “inactive”. Take `OCC(CO)NC1CC(O)(CO)C(O)C(O)C1O` (stereo not given): the growth inhibition call was “inactive”.

Regarding `Cc1noc(C)c1NC(=O)N(C)C[C@@H]1OCCCC[C@@H](C)Oc2ccc(NC(=O)CCC(F)(F)F)cc2C(=O)N([C@H](C)CO)C[C@@H]1C`, the growth inhibition call is “inactive”. Next, `COc1ccc(NC(=O)Nc2ccc3c(c2)C(=O)N([C@H](C)CO)C[C@H](C)[C@@H](CN(C)S(=O)(=O)c2ccccc2)OCCCC[C@H](C)O3)cc1`: “inactive”; `COc1cccc(NC(=O)C[C@@H]2CC[C@@H]3[C@H](COc4ccc(NC(=O)C5CCOCC5)cc4C(=O)N3C)O2)c1`: “inactive”. The entry for `CC1=C(C(=O)O)N2C(=O)C(NC(=O)C(N)C3=CCC=CC3)C2SC1` (stereo not given) is “inactive”. The entry for `CC(=O)O[C@@H]1[C@@H]2OC(=O)[C@H](OC(C)=O)[C@@H]2O[C@H]1n1ccc(=O)[nH]c1=O` is “inactive”. As to `C[C@H](CO)N1C[C@H](C)[C@H](CN(C)CC2CC2)OCCCC[C@H](C)Oc2ccc(NC(=O)Nc3ccc(C(F)(F)F)cc3)cc2C1=O`, the growth inhibition call was “inactive”. Turning to `Cc1ccc(S(=O)(=O)Nc2cccc3c2O[C@H](CN(C)S(=O)(=O)c2ccc(F)cc2)[C@@H](C)CN([C@H](C)CO)C3=O)cc1`, the growth inhibition call was “inactive”. Next, `O=C(C[C@@H]1CC[C@@H]2[C@H](COC[C@@H](O)CN2C(=O)Nc2cccc(F)c2)O1)NCCCN1CCOCC1`: “inactive”; `O=C(C[C@@H]1CC[C@H]2[C@@H](COC[C@H](O)CN2C(=O)Nc2ccc(Cl)c(Cl)c2)O1)NCc1ccncc1`: “active”.

On to `O=C(C[C@H]1C[C@@H]2c3cc(NS(=O)(=O)c4ccc(F)cc4)ccc3O[C@@H]2[C@@H](CO)O1)NC1CCCCC1`, for which the growth inhibition call is “inactive”.

As to `Cc1cc(C(=O)Nc2cccc3c2O[C@@H](CN(C)C(=O)NC(C)C)[C@H](C)CN([C@@H](C)CO)C3=O)n(C)n1`, the growth inhibition call is “inactive”. The entry for `CC1=C(C(=O)O)N2C(=O)[C@@H](NC(=O)[C@H](N)C3=CCC=CC3)[C@H]2SC1` is “inactive”. Regarding `CC(=O)c1ccccc1OC[C@@H](O)CN(CCO)CCO`, the growth inhibition call was “inactive”. The entry for `COCC(=O)Nc1ccc2c(c1)[C@H]1C[C@H](CC(=O)N3CCOCC3)O[C@H](CO)[C@H]1O2` is “inactive”; for `C[C@@H]1CCCCO[C@H](CN(C)S(=O)(=O)c2cn(C)cn2)[C@H](C)CN([C@H](C)CO)C(=O)c2cc(N(C)C)ccc2O1` it is “inactive”; for `Cc1cc(O)cc(=O)[nH]1` it is “inactive”.

For the compound `CC(C)[N+]1(C)C2CCC1CC(OC(=O)C(CO)c1ccccc1)C2.[Br-]` (stereo not given), the growth inhibition call is “inactive”. The entry for `C[C@H]1CN([C@@H](C)CO)C(=O)c2c(c3ccccc3n2C)-c2ccccc2CO[C@H]1CN(C)C(=O)Nc1cccc(F)c1` is “inactive”; for `C[C@@H]1CCCCO[C@@H](CN(C)C(=O)C2CCCCC2)[C@@H](C)CN([C@@H](C)CO)C(=O)c2cc(NS(=O)(=O)c3cccs3)ccc2O1` it is “inactive”. Next, `N[C@@H]1[C@H]2CN(c3nc4c(cc3F)c(=O)c(C(=O)O)cn4-c3ccc(F)cc3F)C[C@@H]12`: “active”; `Cc1noc(C)c1S(=O)(=O)Nc1ccc2c(c1)C(=O)N([C@@H](C)CO)C[C@H](C)[C@@H](CN(C)C(=O)Nc1ccc3c(c1)OCO3)O2`: “inactive”; `COCC#Cc1cnc2c(c1)C(=O)N([C@H](C)CO)C[C@H](C)[C@@H](CN(C)C(=O)c1ccc3c(c1)OCO3)O2`: “inactive”.

`COc1ccc(S(=O)(=O)N(C)C[C@@H]2Oc3c(NC(=O)Nc4c(C)noc4C)cccc3C(=O)N([C@@H](C)CO)C[C@H]2C)cc1`: the growth inhibition call is “inactive”.

As for `COc1cc(/C=C/c2cc(/C=C/c3ccc(O)c(OC)c3)n(Cc3ccc4c(c3)OCO4)c(=S)n2)ccc1O`, the growth inhibition call was “inactive”.

For `C[C@@H]1CCCCO[C@@H](CN(C)C(=O)c2ccccc2)[C@@H](C)CN([C@@H](C)CO)C(=O)c2cc(NC(=O)Nc3ccc(C(F)(F)F)cc3)ccc2O1`, the growth inhibition call is “inactive”. Take `COC(=O)C1=CC(CCCO)=C[C@@H](c2ccc(CN3CCCC3)cc2)N(Cc2sc3ccccc3c2Cl)C=C1C(=O)OC`: the growth inhibition call is “inactive”.

On to `COC1(NC(=O)C2SC(=C(C(N)=O)C(=O)O)S2)C(=O)N2C(C(=O)O)=C(CSc3nnnn3C)CSC21` (stereo not given), for which the growth inhibition call was “active”. The entry for `COC(=O)C1=CC(CCCO)=C[C@@H](c2cccs2)N(Cc2cccc(OC(F)(F)F)c2)C=C1C(=O)OC` is “active”. Next, `C[C@H]1CN([C@@H](C)CO)C(=O)c2cccc(NC(=O)Nc3ccc(C(F)(F)F)cc3)c2O[C@H]1CN(C)C(=O)Nc1ccc(F)cc1`: “inactive”; `CN(C)[C@@H]1C(=O)[C@@H](C(N)=O)C(=O)[C@@]2(O)C(=O)[C@H]3C(=O)c4c(O)ccc(Cl)c4[C@@H](O)[C@H]3C[C@@H]12`: “active”. Regarding `O=c1[nH]c(=O)n(C2CC(O)C(CO)O2)cc1F` (stereo not given), the growth inhibition call was “inactive”. For `C[C@H]1CCCCO[C@@H](CN(C)S(=O)(=O)c2ccccc2)[C@@H](C)CN([C@@H](C)CO)C(=O)c2cc(NC(=O)c3ccccc3)ccc2O1`, the growth inhibition call is “inactive”. `C[C@H]1CCCCO[C@H](CN(C)C(=O)Nc2ccc(C(F)(F)F)cc2)[C@@H](C)CN([C@@H](C)CO)C(=O)c2cc(NS(=O)(=O)c3cn(C)cn3)ccc2O1`: the growth inhibition call is “inactive”. `Cn1cnc(S(=O)(=O)N2CC[C@H]3NC(=O)C[C@H]32)c1`: the growth inhibition call is “inactive”.

Consider `CCCN(C)C[C@@H]1OCCCC[C@@H](C)Oc2ccc(NC(=O)Nc3ccc(C(F)(F)F)cc3)cc2C(=O)N([C@H](C)CO)C[C@@H]1C`, for which the growth inhibition call was “inactive”.

Values taken from the antibiotic and cytotoxicity screens of Wong et al. (2023).
